The values that follow come from PubChem BioAssay (NCATS).

Inconclusive results are not listed. Calls of active or inactive are those of the source. Calls come from the whole dose curve; as a rule, active = well fitted curve in the direction sought with a large enough effect; inconclusive = small, poorly fitted or top-dose-only effect, or another doubt; inactive = no such curve, though single readings can be large; an effect the other way counts as inactive or inconclusive.

The first experiment has as its target Aldehyde dehydrogenase, mitochondrial (Homo sapiens) (UniProt P05091). Nature of the experiment: qHTS for Inhibitors of the Aldehyde Dehydrogenase Family (ALDH2) Primary screen (AID 2061308).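 Note: plate controls were vehicle for no effect and reference inhibitor for full effect; nearly all actives have a fitted effect of over 55% in size.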 Particulars: ALDH2 enzyme inhibition qHTS, 1536-well; series mostly up to 56 µM; activity change, negative = inhibition: at the top concentration. A general note: In qHTS, concentration-response curves come from the screen itself.
For `O=S(=O)(Nc1nccs1)c1ccc(NCc2cccc(Cl)c2O)cc1`, the “activity change, negative = inhibition” value is -18.4% (inactive).
On to `CC(=O)Nc1sc2c(c1-c1ccc3c(c1)OCCO3)CCNC2`, for which the “activity change, negative = inhibition” value was -5.88% (inactive).
Regarding `N#CN/C(=N\c1nnc(-c2ccncc2)s1)Nc1ccc(F)c(C(F)(F)F)c1`, the “activity change, negative = inhibition” value is -9.12% (inactive).
Still for that read-out and setting: for `O=S(=O)(c1ccc2c(c1)OCCO2)N1CCN(S(=O)(=O)c2cc(F)c(Br)cc2F)CC1` the value was 3.93% (inactive); for `CN(Cc1cccs1)c1nc(-c2ccccc2C(F)(F)F)nc2ccccc12`, -12.5% (inactive).
Turning to `Cc1nc(N2CCOCC2)c2nc(-c3ccccc3)n(CCCN(C)C)c2n1`, the “activity change, negative = inhibition” value was 10.7% (inactive).
As for `CCCn1c(C)nc2c(N3CCC(N(C)C)C3)nc(C)nc21` (stereo not drawn), the “activity change, negative = inhibition” value is 4.35% (inactive).
On to `N#Cc1cnc(N[S+](=O)([O-])c2ccc(Nc3nc(-c4ccccc4)cs3)cc2)s1`, for which the “activity change, negative = inhibition” value is 2.7% (inactive).
The same measure, in the same setting: the value for `COc1ccccc1S(=O)(=O)Nc1cnccc1C(=O)Nc1nc(-c2ccccc2)cs1` was -11.6% (inactive).
Consider `O=S(=O)(NC[C@@H]1CCC[C@H](CNS(=O)(=O)c2c(F)cccc2F)C1)c1ccc2c(c1)OCCO2`, for which the Potency result is “inactive”.
Take `Cc1cc2c(s1)c1cnn(Cc3ccc(C(F)(F)F)cc3F)c(=O)c1n2C`: the “activity change, negative = inhibition” value was 5.99% (inactive).
Regarding `CCCc1ccc(-c2csc(NC(=O)c3ccncc3NS(=O)(=O)c3ccc(C)cc3)n2)cc1`, the “activity change, negative = inhibition” value is 5.15% (inactive).
In the case of `Cn1c2ccsc2c2ncn(Cc3ccc(F)cc3)c(=O)c21`, the “activity change, negative = inhibition” value is 6.06% (inactive).
With `O=C1CCc2cc(S(=O)(=O)Nc3cccc(-c4ccccc4)c3)ccc2N1`, the “activity change, negative = inhibition” value was -9.34% (inactive).
In the case of `CC1(C(=O)O)CCCC2(C)C3CCC4CC3(CCC12)CC4(O)CO` (stereo not drawn), the “activity change, negative = inhibition” value is 2.3% (inactive).
On the same count and under the same terms, the value for `O=S(=O)(c1cccc(F)c1)N1CCN(S(=O)(=O)c2ccc3c(c2)OCCO3)CC1` was 15.4% (inactive); that for `COc1ccc(C(=O)Nc2ccc(-c3nc4ccccc4[nH]3)cc2)cc1F` was 16.4% (inactive); that for `O=[S+]([O-])(c1ccc2c(c1)OCCO2)N1CCN([S+](=O)([O-])c2c(O)cc(F)cc2F)CC1` was -6.41% (inactive).
As for `CCN(CC)C(=O)c1cc(S(=O)(=O)Cc2ccccc2)c(N2CCC(c3ccccc3)CC2)cc1N(CC)CCN(C)C`, the Potency entry is “inactive”.
For the compound `O=C1CCCC2=C1C(c1cccc(Oc3ccccc3)c1)N=C(Nc1nc3ccccc3o1)N2` (stereo not drawn), the “activity change, negative = inhibition” value was 5.16% (inactive).
As to `O=C(O)c1ccc2c(c1)C(=O)N([C@@H](C(=O)O)C(c1ccccc1)c1ccccc1)C2=O`, the “activity change, negative = inhibition” value was -3.16% (inactive).
In the case of `O=[N+]([O-])c1ccc(-c2nc(Nc3ccc(F)c(F)c3)c3ccccc3n2)cc1`, the “activity change, negative = inhibition” value was 0.713% (inactive).
As to `Cc1cccc(-n2cnc3cc(C(=O)N4CCOCC4)ccc32)c1`, the “activity change, negative = inhibition” value was -3.05% (inactive).

For another experiment, the target named is Retinaldehyde dehydrogenase 3 (Homo sapiens) (UniProt P47895). Nature of the experiment: qHTS for Inhibitors of the Aldehyde Dehydrogenase Family (ALDH1A3) Primary screen (AID 2061315).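 Note: plate controls were DMSO vehicle for no effect and reference inhibitor for full effect.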 The settings on record: ALDH inhibition qHTS; series mostly up to 56 µM; activity change, negative = inhibition: at the top concentration.
On to `CCOc1ccc(CCNC(=O)C2COc3ccccc3O2)cc1OCC` (stereo not drawn), for which the “activity change, negative = inhibition” value was -4.29% (inactive).
Same read-out and setting: for `CC(C)(C)c1cccc(-n2cnc3cc(C(=O)N4CCCCC4)ccc32)c1` the value was -1.19% (inactive); for `O=C(c1ccc2c(c1)ncn2-c1cccc(C(F)(F)F)c1)N1CCCCC1`, -2.34% (inactive).
Turning to `COc1ccc(NC(=O)c2ccc(-c3nc4ccccc4[nH]3)cc2)cc1OC`, the “activity change, negative = inhibition” value is -16.5% (inactive).
On to `COc1ccccc1CNC(=O)Nc1nnc(-c2ccncc2)s1`, for which the “activity change, negative = inhibition” value was 2.46% (inactive).
On to `CC1=C(C(=O)Nc2ccon2)C2(CCCC2)N=C(Nc2nc3ccccc3o2)N1`, for which the “activity change, negative = inhibition” value was 21.5% (inactive).
Same read-out and setting: for `CCOc1ccc(CCNC(=O)c2cc3sccc3n2Cc2ccncc2)cc1OCC` the value was -3.02% (inactive).
Same read-out and setting: the value for `COc1cccc(CNc2ccc(S(=O)(=O)Nc3ccc(-c4ccccc4)cc3)cc2)c1O` was 1.85% (inactive).
As for `O=C(Nc1ccc(F)c(C(F)(F)F)c1)Nc1cccc(-c2ccncc2)n1`, the “activity change, negative = inhibition” value was 8.02% (inactive).
The same measure, in the same setting: for `O=C(Cn1cc(CNC(=O)C2CCCCC2)nn1)Nc1cc(C(F)(F)F)ccc1Cl` the value was 0.711% (inactive); for `CCCCNC(=S)NCCCc1cnc[nH]1`, 6.54% (inactive); for `COC(=O)C1CCN(C(=O)c2ccc3c(c2)ncn3-c2cccc(C)c2)CC1`, -2.1% (inactive).
For `Cc1cc(NS(=O)(=O)c2ccc(NC(=O)Cc3cccc4ccccc34)cc2)no1`, the “activity change, negative = inhibition” value was 3.69% (inactive).
For `COc1ccccc1C1=Nn2c(nnc2-c2ccccc2O)SC1`, the “activity change, negative = inhibition” value is 13.8% (inactive).
Take `c1nc(OCc2cnc[nH]2)c2cc(-c3ccc4c(c3)OCO4)ccc2n1`: the “activity change, negative = inhibition” value was 4.8% (inactive).
Turning to `COc1ccc(C2Nc3ccccc3C(=O)N2Cc2ccco2)cc1CSc1c(C)cccc1C` (stereo not drawn), the “activity change, negative = inhibition” value is 1.94% (inactive).
On to `Cc1ccc(OCCn2c(CCNC(=O)c3ccccc3F)nc3ccccc32)cc1`, for which the “activity change, negative = inhibition” value was -1.03% (inactive).
Regarding `O=S(=O)(Nc1nccs1)c1ccc(NCc2cccc(Cl)c2O)cc1`, the “activity change, negative = inhibition” value was 3.64% (inactive).
On the same count and under the same terms, for `CC(=O)Nc1sc2c(c1-c1ccc3c(c1)OCCO3)CCNC2` the value was -28.6% (inactive).
For `N#CN/C(=N\c1nnc(-c2ccncc2)s1)Nc1ccc(F)c(C(F)(F)F)c1`, the “activity change, negative = inhibition” value is 13.4% (inactive).
Take `O=S(=O)(c1ccc2c(c1)OCCO2)N1CCN(S(=O)(=O)c2cc(F)c(Br)cc2F)CC1`: the “activity change, negative = inhibition” value was -6.23% (inactive).
As to `CN(Cc1cccs1)c1nc(-c2ccccc2C(F)(F)F)nc2ccccc12`, the “activity change, negative = inhibition” value is -1.1% (inactive).
With `Cc1nc(N2CCOCC2)c2nc(-c3ccccc3)n(CCCN(C)C)c2n1`, the “activity change, negative = inhibition” value is -6.01% (inactive).
As for `CCCn1c(C)nc2c(N3CCC(N(C)C)C3)nc(C)nc21` (stereo not drawn), the “activity change, negative = inhibition” value is 4.86% (inactive).
Turning to `N#Cc1cnc(N[S+](=O)([O-])c2ccc(Nc3nc(-c4ccccc4)cs3)cc2)s1`, the “activity change, negative = inhibition” value was -1.87% (inactive).
`COc1ccccc1S(=O)(=O)Nc1cnccc1C(=O)Nc1nc(-c2ccccc2)cs1`: the “activity change, negative = inhibition” value was 10.6% (inactive).
On to `O=S(=O)(NC[C@@H]1CCC[C@H](CNS(=O)(=O)c2c(F)cccc2F)C1)c1ccc2c(c1)OCCO2`, for which the Potency result is “inactive”.
In the case of `Cc1cc2c(s1)c1cnn(Cc3ccc(C(F)(F)F)cc3F)c(=O)c1n2C`, the “activity change, negative = inhibition” value was 1.56% (inactive).
In the case of `CCCc1ccc(-c2csc(NC(=O)c3ccncc3NS(=O)(=O)c3ccc(C)cc3)n2)cc1`, the “activity change, negative = inhibition” value was 3.95% (inactive).
As to `Cn1c2ccsc2c2ncn(Cc3ccc(F)cc3)c(=O)c21`, the “activity change, negative = inhibition” value is -6.17% (inactive).
Consider `O=C1CCc2cc(S(=O)(=O)Nc3cccc(-c4ccccc4)c3)ccc2N1`, for which the “activity change, negative = inhibition” value is 4.1% (inactive).
Regarding `CC1(C(=O)O)CCCC2(C)C3CCC4CC3(CCC12)CC4(O)CO` (stereo not drawn), the “activity change, negative = inhibition” value was 8.82% (inactive).
Same read-out and setting: the value for `O=S(=O)(c1cccc(F)c1)N1CCN(S(=O)(=O)c2ccc3c(c2)OCCO3)CC1` was 1.23% (inactive).
In the case of `COc1ccc(C(=O)Nc2ccc(-c3nc4ccccc4[nH]3)cc2)cc1F`, the “activity change, negative = inhibition” value is 3.91% (inactive).
With `O=[S+]([O-])(c1ccc2c(c1)OCCO2)N1CCN([S+](=O)([O-])c2c(O)cc(F)cc2F)CC1`, the “activity change, negative = inhibition” value is 2.81% (inactive).
Consider `CCN(CC)C(=O)c1cc(S(=O)(=O)Cc2ccccc2)c(N2CCC(c3ccccc3)CC2)cc1N(CC)CCN(C)C`, for which the Potency entry is “inactive”.
As for `O=C1CCCC2=C1C(c1cccc(Oc3ccccc3)c1)N=C(Nc1nc3ccccc3o1)N2` (stereo not drawn), the “activity change, negative = inhibition” value is 17.9% (inactive).
For the compound `O=C(O)c1ccc2c(c1)C(=O)N([C@@H](C(=O)O)C(c1ccccc1)c1ccccc1)C2=O`, the “activity change, negative = inhibition” value was -1.29% (inactive).
Take `O=[N+]([O-])c1ccc(-c2nc(Nc3ccc(F)c(F)c3)c3ccccc3n2)cc1`: the “activity change, negative = inhibition” value was 5.84% (inactive).
Same read-out and setting: for `Cc1cccc(-n2cnc3cc(C(=O)N4CCOCC4)ccc32)c1` the value was -2.52% (inactive).
